# This is a sample that favours compounds with a hit; in the whole collection about 2.2% have one here.
# GALK inhibitor: qHTS Assay for Inhibitors of Human Galactokinase (GALK); AID 1868, 2009; Purified GALK, Kinase-Glo residual ATP luminescence; P51570; 270,000 tested, 0.007% active; Potency, µM (series often up to 57.5 µM), hits mostly inhibitors
# Target sequence (P51570 whole entry, looked up): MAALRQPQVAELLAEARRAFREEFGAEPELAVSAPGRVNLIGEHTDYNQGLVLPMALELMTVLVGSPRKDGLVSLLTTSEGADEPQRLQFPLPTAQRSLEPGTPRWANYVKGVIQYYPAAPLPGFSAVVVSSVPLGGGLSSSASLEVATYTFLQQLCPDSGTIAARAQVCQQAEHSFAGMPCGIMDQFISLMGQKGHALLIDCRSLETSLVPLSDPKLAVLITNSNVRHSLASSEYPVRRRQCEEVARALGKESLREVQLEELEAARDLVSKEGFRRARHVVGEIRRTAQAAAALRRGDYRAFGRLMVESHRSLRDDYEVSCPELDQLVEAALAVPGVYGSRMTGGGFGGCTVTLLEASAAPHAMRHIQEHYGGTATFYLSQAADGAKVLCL
#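 The enzyme phosphorylates galactose (100 uM) using ATP (35 uM); inhibition is detected as higher residual ATP, quantified by bioluminescence after 1 h reaction at room temperature, pH 8.0.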
# PI4K2A block: qHTS for small molecular inhibitors of PI4K2A. AID 1346378, 2018. Phosphatidylinositol 4-kinase type 2-alpha (Homo sapiens), Q9BTU6. purified PI4K2A, ADP-Glo luminescence, 1 h; hits give low values. 420,000 tested, 0.13% active. activity change, negative = inhibition, % at 76.9 µM; in the data active means activity change below about -50%; inconclusive means mostly about -30% to -49%
#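 Compounds are screened against recombinant PI4K2A using PI as substrate and ATP, the latter dispensed at 300 microM. Reactions run one hour at ambient temperature before ADP-Glo detection; full inhibition defined by wells lacking enzyme.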
# A549 tox: Nrf2 qHTS screen for inhibitors: counterscreen for cytotoxicity; A549 ARE-Fluc cells, CellTiter-Fluor viability, 18-24 h; Potency, µM (highest dose often 46 µM), usual class: inhibitors; 390,000 tested, 0.16% active; AID 504648, 2011
#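 A549 ARE_Fluc cells in 5% FBS OPTI-MEM were exposed to compounds in concentration-response for 18-24 h at 37 deg C. Viability was read by CellTiter-Fluor fluorescence (Ex 405/Em 525) after 30 min, before the luciferase read.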
# miR-21 reporter: qHTS Assay for Modulators of miRNAs and/orActivators of miR-21 | HeLa miR-21 FLuc reporter, luciferase, 48 h | Potency, µM (highest dose often 38.3 µM), most hits filed as activators | 340,000 tested, under 10 active | AID 2288, 2010;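 further: miR-21 action dims this reporter so a rising signal means less miR-21 action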
#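 Luminescence from a firefly luciferase reporter carrying a miR-21 binding site downstream, stably expressed under a CMV promoter in HeLa cells that make miR-21 endogenously, reports miRNA modulation after 48 h compound exposure up to approximately 40uM final.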
# Nrf2 activator: qHTS of Nrf2 Activators; Potency, µM (titrated, usually from 46.1 µM), most hits filed as activators; AREc32 ARE-luciferase reporter (MCF7-derived line), luminescence, 24 h; 410,000 tested, 0.31% active; further: nearly all actives have a fitted effect of over 65% in size
#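 Reporter line AREc32 (ARE-Fluc), seeded overnight in OPTI-MEM with 5% FBS; compound pin-transferred, 24 hr at 37 deg C, 5% CO2; luminescent read-out.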
# Nrf2 block: Nrf2 qHTS screen for inhibitors. A549 ARE-Fluc reporter, luciferase luminescence, 18-24 h. Potency, µM (titrated, usually from 46 µM), hits mostly inhibitors. 360,000 tested, 2.1% active. AID 504444, 2011; further: nearly all actives have a fitted effect of over 60% in size
#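 Reporter: ARE-Fluc in A549. Exposure: 18-24 h, 37 °C, 5% CO2, 5% FBS OPTI-MEM. Readouts: fluorescent cytotoxicity (CellTiter-Fluor), then luminescent Nrf2 signal after BugLite.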
# Hits are given with their value; . = inactive; ? = inconclusive; / = no result given. Unless noted, the call rests on the fitted dose curve; in most records, active means well fitted curve in the direction sought with a large enough effect; inconclusive means small, poorly fitted or top-dose-only effect, or another doubt; inactive means no such curve, though single readings can be large; an effect the other way counts as inactive or inconclusive.
SMILES,GALK inhibitor,PI4K2A block,A549 tox,miR-21 reporter,Nrf2 activator,Nrf2 block
C=CCN1C(=O)[C@@H](CC(=O)NCC23CC4CC(CC(C4)C2)C3)[C@]2(C(=O)OCC)CCCCC/C=C/12,/,.,/,/,/,/
O=S(=O)(Nc1nc2ccccc2nc1N1CCN(c2ccccc2F)CC1)c1ccc(Cl)cc1,.,.,?,.,.,23µM
CCOc1ccc(NS(=O)(=O)c2ccc(NC(=O)c3ccccn3)cc2)cc1,/,.,.,/,.,14.6µM
O=c1c([N+](=O)[O-])c(Cl)c2ccccc2n1Cc1ccccc1,/,.,/,/,/,/
C=CC[n+]1c(-c2ccc(Cl)cc2Cl)csc1Nc1c(C)n(C)n(-c2ccccc2)c1=O,.,.,.,.,.,?
O=C(c1ccc2c(c1)N(Cc1ccccc1Cl)C(=O)c1ccccc1S2)N1CCCC1,/,.,.,.,.,/
C[n+]1ccc(/C=C/c2cccs2)cc1,.,.,8.2µM,.,.,2.3µM
COc1ccc2nc(C(F)(F)Cl)c(C#N)c(N)c2c1,.,.,.,.,.,21µM
CN(C)c1ccc(/C=C/c2cc[n+](C)cc2)cc1,.,.,21µM,?,.,4.1µM
CCOc1ccc(-c2noc(CSc3nnc(Cc4ccccc4)n3-c3ccc(F)cc3)n2)cc1,/,.,.,.,.,?
Cc1cccc2cc(-c3ccccc3)c(-c3ccccc3)c[n+]12,.,.,.,?,.,23µM
COc1ccc(C2c3[nH]c4ccc(OC)cc4c3CCN2C(=O)Nc2ccccc2)cc1 (stereo not drawn),/,.,?,?,.,15µM
CCn1c(SCC(=O)c2ccc(-c3ccccc3)cc2)nnc1-c1ccc(C(C)(C)C)cc1,/,.,/,/,/,/
COc1ccc(-c2ccc(SC)nn2)cc1,.,-72.3,.,.,.,.
CCOC(=O)c1c(C)[nH]c(C(=O)OCC(=O)Nc2ccc(Cl)cn2)c1C,/,.,.,/,.,.
CCOc1cc(NC(=O)CCl)c(OCC)cc1NC(=O)CCl,.,?,.,?,7.1µM,?
O=C(Nc1ccc(C(=O)N2CCCc3ccccc32)cc1)c1cccs1,.,.,?,.,.,21µM
COCCN(Cc1cc2c(C)cc(C)cc2nc1Cl)C(=O)c1ccccc1F,.,.,?,.,.,18.4µM
COc1cc(CSc2nnnn2-c2ccc(C)cc2)cc(OC)c1OC,.,.,.,.,.,6.5µM
CCOC(=O)[C@@]12CN(C(=O)OC(C)(C)C)CC=C1N(Cc1ccc(OC)cc1)C(=O)[C@H]2CC(=O)NCc1cccs1,/,.,/,/,/,/
CCN(CC)C(=O)CC[C@H]1CC[C@]2(CCCN(C(=O)c3ccccc3)C2)O1,/,.,/,/,/,/
O=C(CSc1nc(-c2ccco2)nc2cc(=O)[nH]n12)Nc1ccccc1Cl,/,.,.,.,14µM,.
O=C(Nc1ccc(NC(=S)NC(=O)c2ccccc2Cl)cc1)c1cccc(Cl)c1,/,.,.,/,.,18µM
Nc1cc(S(=O)(=O)Nc2ccc(Cl)cc2)ccc1N1CCOCC1,.,.,.,.,.,16µM
Fc1ccccc1CNC(=S)NC1CCCCC1,.,.,.,.,.,.
SMILES,GALK inhibitor,PI4K2A block,A549 tox,miR-21 reporter,Nrf2 activator,Nrf2 block
COc1ccc(C2c3c(nc(CCc4ccccc4)[nH]c3=O)Oc3ccc4ccccc4c32)cc1OC (stereo not drawn),/,/,.,/,/,.
Cc1ccc(N2CCN(S(=O)(=O)c3ccc4c(c3)CC(=O)N4)CC2)cc1,/,/,.,/,/,.
CCOC(=O)c1c(C)[nH]c(C(=O)OC(C)C(=O)Nc2ccccc2OC)c1C (stereo not drawn),.,.,.,.,.,15µM
COc1ccc(C2=NS(=O)(=O)N(C)C(C(=O)N3CCc4ccccc4C3)=C2)cc1OC,/,.,.,.,.,15µM
CCOC(=O)c1c(C)[nH]c(C(=O)OCC(=O)Nc2sccc2C(N)=O)c1C,/,.,?,/,.,8.2µM
O=C(NCc1ccc(F)cc1)C(c1ccccc1)c1ccccc1,.,.,.,.,.,.

# Screens from PubChem.
